Screening results: PubChem BioAssay, National Center for Advancing Translational Sciences (NCATS)
D2 PAM-1: potentiates the human D2 dopamine receptor allosterically; P14416; DiscoveRx D2 beta-arrestin cells, luminescence, 90 min; 100% = 57 uM dopamine signal; potentiation, % (test concentration not listed); actives 0.23% (n = 360,000); in the data active = potentiation above about 50%; inconclusive = mostly about 30% to 49%
Target sequence (P14416 whole entry, looked up): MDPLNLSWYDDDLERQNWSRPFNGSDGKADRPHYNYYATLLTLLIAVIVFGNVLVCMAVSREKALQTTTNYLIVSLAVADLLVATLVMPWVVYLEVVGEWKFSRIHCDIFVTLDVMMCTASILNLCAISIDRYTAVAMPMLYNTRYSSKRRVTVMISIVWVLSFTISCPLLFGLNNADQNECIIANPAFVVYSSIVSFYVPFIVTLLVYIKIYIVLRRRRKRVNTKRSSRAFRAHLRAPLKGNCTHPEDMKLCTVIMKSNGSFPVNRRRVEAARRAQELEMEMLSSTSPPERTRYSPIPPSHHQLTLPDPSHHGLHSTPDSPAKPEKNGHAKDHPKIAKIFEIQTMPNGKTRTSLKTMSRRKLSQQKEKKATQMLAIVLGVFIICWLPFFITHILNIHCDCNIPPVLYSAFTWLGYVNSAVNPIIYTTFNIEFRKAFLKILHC
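PathHunter beta-arrestin assay in DiscoveRx D2 cells. Compounds were added with an EC20 of dopamine (50 nM final) for 90 min at 37 deg C. Luminescence was read 1 h after detection reagent, with 57 uM dopamine as the EC100 control.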
D2 ag-1: human D2 receptor agonism in beta-arrestin assay; P14416; activation, % (test concentration not listed); DiscoveRx PathHunter D2 beta-arrestin, luminescence, 90 min; 100% = 57 uM dopamine signal; actives 0.084% (n = 360,000); in the data active = activation above about 40%; inconclusive = between about 15% and that limit
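Agonist mode: compounds alone added to overnight-plated D2 PathHunter cells for 90 min at 37 C, with 57 uM final dopamine (EC100) defining full response. Beta-arrestin recruitment detected by chemiluminescent reagent, read after 1 h at ambient temperature.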
D2 ag-2: D2 dopamine receptor (human) agonism | P14416 | HEK293 T-REx D2 cells, calcium flux agonist mode | activation, % at 2 µM | actives 0.53% (n = 340,000) | AID 485358;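 active = activation over 3 SD above normal in the single-dose calcium agonist read, cut at about 30% in these data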; note: 0% is about no effect
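Agonism scored from kinetic calcium signal (1 read/sec, 180 s) following compound pin transfer, after a 10 s baseline. Cells: HEK293 Trex line expressing inducible D2 receptor coupled to calcium, dye-loaded after overnight culture at 30 C.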
D2 PAM-2: positive allosteric modulators of human D2 dopamine receptor. actives 0.34% (n = 340,000). potentiation, % at 10 µM. HEK293 T-REx D2, calcium flux, EC20 dopamine potentiation. AID 485347. P14416;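 active = potentiation over 3 SD above the plate norm, cut at about 30% in these data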; note: 0% is about no effect
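Primary screen. Calcium kinetics in induced HEK293 T-REx D2 cells: compound pre-addition 180 s, EC20 dopamine, 180 s more.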
D2 antagonist: D2 dopamine receptor (human) antagonism | AID 485344 | P14416 | actives 2% (n = 340,000) | inhibition, % at 10 µM | HEK293 TREx D2 cells, calcium flux, dopamine EC80; in the data active = inhibition above about 30%; inactive = below that, where a call was filed; note: 0% is about no effect
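Tetracycline-induced HEK293 T-REx cells expressing D2 force-coupled to calcium signalling were dye-loaded, exposed to compound for 180 s, then challenged with an EC80 of dopamine; calcium flux was followed kinetically for a further 180 s.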
* hit, by the source's call; ? = inconclusive; . = no result shown; ! = a repeat was not active. Hits are enriched below; roughly 2.4% of the tested compounds scored in any of these assays.

SMILES | D2 PAM-1 | D2 ag-1 | D2 ag-2 | D2 PAM-2 | D2 antagonist
COc1ccc(OCC(=O)N2CCN(CCc3ccccn3)CC2)cc1 | . | . | 1 | 8 | .
Nc1c(C(=O)Nc2ccc(OC(F)(F)F)cc2)sc2nc3c(cc12)N1CCC3CC1 | . | . | 0 | -3 | .
CCOC(=O)C1CCCCC12C(C#N)=C(N)Oc1n[nH]c(C)c12 (stereo not drawn) | -9 | -4 | 1 | -2 | 30*
O=c1[nH]c2ccccc2n1C1CCN(C(c2ccnc3ccccc23)c2nnnn2-c2ccc3c(c2)OCCO3)CC1 (stereo not drawn) | 50* | ? | . | . | .
Cc1ccccc1C1=NCC(=S)Nc2ccc(Cl)cc21 | -24 | -7 | -1 | -1 | 41*
Cc1ccccc1-n1nc(C)c2c1NC(=O)CSC2c1ccc(N(C)C)cc1 (stereo not drawn) | . | . | 3 | 5 | .
CCCN1CCCC(C(=O)c2cc(C)c(OC)c(C)c2)C1 (stereo not drawn) | -13 | -2 | 1 | -27 | 86*
CC1CCC2[C@@H](C)C(=O)OC3O[C@]4(C)CCC1C32OO4 (stereo partly drawn) | 53* | ? | . | . | .
O=C1CN=C(c2ccccc2)c2cc(Cl)ccc2N1Cc1ccc(Cl)cc1 | . | . | 1 | 5 | .
COc1cc(C)c(CN2CC=C(c3ccc(F)cc3)CC2)cc1C | -17 | 0 | -1 | -27 | 84*
CSc1ccc(CN2CCN(Cc3ccccc3Cl)CC2)cc1 | -26 | -3 | -5 | -31 | 70*
O=C(COc1ccc(Br)cc1)Nc1ccc(Cl)cc1C(=O)c1ccccc1 | . | . | -1 | 4 | .
CNCCc1ccc(O)c(O)c1 | 66* | 76* | . | . | .
CC(C)(C)c1ccc(C(=O)C2CCCN(C3CCC3)C2)cc1 (stereo not drawn) | -15 | 0 | 0 | -16 | 37*
CCOc1ccc(NC(=O)Cn2cc(C(=O)c3ccccc3)c3ccccc32)cc1 | . | . | 0 | 1 | .
C=Cc1ccc(Cn2c(C)c(CNCCc3cc(OC)ccc3OC)c(C(=O)O)c2C)cc1 | . | . | 1 | 5 | .
O=C(Nc1cc(C(F)(F)F)cc(C(F)(F)F)c1)c1cccn(Cc2ccccc2Cl)c1=O | . | . | 2 | -6 | .
CCCCn1c(O)c(/C=N/N2CCOCC2)c(=O)[nH]c1=S | -13 | -4 | -1 | -2 | 6
Cc1ccc(C(C)C)c(OCC#CCN2CCCC2)c1 | 61* | 4 | -1 | -26 | 35*
CN1CCN(c2ncnc(Cl)c2N)CC1 | -12 | -4 | 1 | -20 | -17
CC(C)(C)NC(=O)C1CC2CCCCC2CN1 (stereo not drawn) | 1 | -5 | 1 | 3 | 64*
Cc1cc(C)cc(NC(=O)CN2C(=O)CN=C(c3ccccc3)c3cc(Cl)ccc32)c1 | . | . | 0 | -9 | .
Cc1cccc(N2CCN(Cc3ccc4c(c3)OCO4)CC2)c1C | -24 | 1 | 0 | -27 | 66*
COc1cccc(NC(=O)c2cccn(Cc3ccccc3C)c2=O)c1 | . | . | 1 | 2 | .
Cc1cccc(N=C2c3cc([N+](=O)[O-])ccc3-c3c2cc([N+](=O)[O-])cc3[N+](=O)[O-])c1 | 109* | 10 | . | . | .
SMILES | D2 PAM-1 | D2 ag-1 | D2 ag-2 | D2 PAM-2 | D2 antagonist
Cc1ccccc1NC1=NCCCS1 | -11 | -1 | 1 | 6 | -22
CCN(CC)c1ccc(CN2CC=C(c3ccc(F)cc3)CC2)cc1 | -44 | -1 | 0 | -24 | 41*
CN1/C(=C\C=C2C(=O)NC(=O)NC2=O)C(C)(C)c2ccccc21 | 1 | -4 | 50* | . | -14
O=C(/C=C/c1c[nH]c2ccccc12)c1c(O)n(CCc2ccccc2)c(=O)[nH]c1=O | -3 | -1 | 40* | -7 | 37*
C[C@@H]1C[C@H]2OC(=O)C3(CO3)[C@H]2[C@H](O)[C@]2(C)C(=O)C3OC3[C@@H]12 (stereo partly drawn) | . | . | 0 | 15 | 41*
COc1cc(/C=C/[N+](=O)[O-])ccc1O | 0 | -1 | 2 | 5 | -18
COc1ccc(CN2CCCC(C(=O)c3sccc3C)C2)cc1O (stereo not drawn) | -8 | 5 | 0 | -17 | 41*
c1ccc2c(c1)Nc1ccccc1S2 | 68* | ? | 2 | 4 | -13
CCOC(=O)C1(CCc2ccccc2)CCN(Cc2cccc3c2OCO3)CC1 | -8 | 0 | 0 | -23 | 47*
CCOC(=O)c1cncn1C(C)c1ccccc1 (stereo not drawn) | -5 | -5 | 11 | -18 | 35*
Cc1ccc(OCC(=O)Nc2ccc(Cl)cc2C(=O)c2ccccc2)cc1C | . | . | . | -6 | .
Cc1ccsc1C(=O)C1CCCN(Cc2cccc(OCCO)c2)C1 (stereo not drawn) | -17 | -1 | 0 | -23 | 52*
CC(C)Oc1ccc(CCN)cc1Cl | -14 | 1 | 1 | -6 | 8
CC(C)c1ccc(NC(=O)CN2C(=O)CN=C(c3ccccc3)c3ccccc32)cc1 | . | . | 0 | 2 | .
COc1ccc(CCN)cc1O | -17 | 4 | . | . | .
CCCCCCn1c(O)c(C=Nc2ccccc2N2CCOCC2)c(=O)[nH]c1=S | -3 | -4 | 1 | 10 | 37*
O=C1NC(=O)N(Cc2ccco2)C(=O)/C1=C/C=C/c1ccco1 | 1 | -5 | 7 | -7 | 34*
O=C1CC(c2c(F)cccc2Cl)c2c(c3ccccc3oc2=O)O1 (stereo not drawn) | . | . | 0 | -2 | .
COc1cc(CN2CC=C(c3ccc(F)cc3)CC2)cc(OC)c1 | -2 | -2 | 0 | -30 | 81*
Nc1c([N+](=O)[O-])cc(F)c(N2CCNCC2)c1Br | -12 | 1 | -4 | 11 | 10
O=[N+]([O-])c1cccc(CN2CCN(Cc3ccc(Cl)cc3)CC2)c1 | -21 | -3 | 0 | -19 | 50*
O=C(Nc1ccc(F)c(Cl)c1)N(Cc1ccc2c(c1)OCO2)C1CCN(Cc2ccccc2)CC1 | . | . | 1 | -4 | .
O=C1CC(c2cccnc2)=NN1c1ccc(Cl)cc1Cl | -12 | -2 | 0 | 6 | 4
CSc1ccc(CN2CCN(C(=O)Cc3ccccc3)CC2)cc1 | -10 | -6 | . | . | .
Cc1ccc(C2CC3CCC(C2)N3Cc2ccccc2F)cc1 (stereo not drawn) | -14 | 1 | -1 | -30 | 68*
O=c1[nH]c2ccccc2n1CCCN1CCC(n2c(=O)[nH]c3cc(Cl)ccc32)CC1 | . | . | . | . | 97*
COc1ccc(F)cc1C(=O)C1CCCN(Cc2ccc(O)cc2)C1 (stereo not drawn) | -14 | -3 | 0 | -22 | 72*
CCCC(=O)NC1=C(N2CC2)C(=O)C(NC(=O)CCC)=C(N2CC2)C1=O | 6 | 11 | . | . | .
